ChEMBL document CHEMBL1157539, “Thousands of chemical starting points for antimalarial lead identification” (Nature, 2010)
In all, about 13,000 compounds were measured (“IFI”: median about 4, highest 2% from about 17 on). This excerpt belongs to a sample that is enriched for the highest values.

Assay: GSK_TCMDC: Inhibition Frequency Index (IFI). The number of non-kinase HTS assays where a compound showed > 50 % inhibition, expressed as a percentage of the number of such assays in which the compound was tested
Format: functional

Row | Structure (SMILES) | IFI [%]
1 | CN(C)c1ccc(NC2=NC(N)=NC(C)(C)N2)cc1 | 1.82
2 | N#Cc1ccc(N2CCN(Cc3ccc(-c4ccc(-c5nc6cc(C(F)(F)F)ccc6[nH]5)cc4)cc3)CC2)nc1 | 3.96
3 | Cc1cc(NC2CCCC2)nc(Nc2ccc(F)cc2)n1 | 9.09
4 | N=C(N)Nc1nc(-c2cccc(NC(=O)NCc3ccc(OC(F)(F)F)cc3)c2)cs1 | 3.79
5 | Oc1ccc2nc(NCCCc3ccccc3)nc(NCCCc3ccccc3)c2c1 | 10.9
6 | CCCOc1ccc(CCNCCCCNCCc2ccc(OCCC)c3ccccc23)c2ccccc12 | 12.5
7 | COc1cccc(OC)c1OCCCON1C(=N)N=C(N)NC1(C)C | 2.9
8 | CCOc1c(CCNCCCCNCCc2ccc3ccccc3c2OCC)ccc2ccccc12 | 18.4
9 | O=C(/C=C/c1ccc(Cl)c(Cl)c1)NCCCCCN1CCCC(CNC(=O)Nc2ccc(C(F)(F)F)cc2)C1 (stereo unspecified) | 17.7
10 | CN1CCC(NCc2cccc(-c3cccc(S(=O)(=O)NCc4ccccc4)c3)c2)CC1 | 11.2
11 | N=C(N)Nc1ccc(OCCCCCOc2ccc(NC(=N)N)cc2)cc1 | 3.13
12 | COc1ccc2ccccc2c1CCCCN1CCN(CC(c2ccc(F)cc2)N2CCN(C3CCCC3)CC2)CC1 (stereo unspecified) | 12.8
13 | Fc1ccc2[nH]c(-c3cccc(-c4ccc(CN5CCN(c6ccncc6)CC5)cc4)c3)nc2c1 | 5.63
14 | CC(C)COc1ccc(Cl)cc1Cc1ccc(-c2nc3cnc4ccccc4c3[nH]2)o1 | 7.23
15 | CN1CCN(CCCN(Cc2cccc(-c3ccc(CNCCc4ccccc4)cc3)c2)C(=O)c2cccs2)CC1 | 11.3
16 | CN(C)CCOc1ccc2c(=O)cc(CCc3cccc(F)c3F)n(CC(=O)N(C)Cc3ccc(-c4ccc(C(F)(F)F)cc4)cc3)c2c1 | 2.92
17 | c1ccc2c(c1)cc(CNCCCN1CCN(CCCNCc3cc4ccccc4c4ccccc34)CC1)c1ccccc12 | 19.4
18 | Oc1ccc(CCNc2nc(NCCOc3cccc4ccccc34)nc(N3CCNCC3)n2)cc1 | 16.4
19 | Cc1cc(N[C@@H](Cc2ccccc2)C(=O)NC2CCCC2)nc(NCc2ccccc2C)n1 | 4.88
20 | COc1cc([N+](=O)[O-])ccc1NC(=O)Nc1ccc(OC(F)(F)F)cc1 | 18.4
21 | CC(C)(C)CCN1CCC(NC(=O)c2ccc(-c3cccc(C(F)(F)F)c3)s2)CC1 | 15.8
22 | Cc1ccc2nc(C)n(C3CCN(C(=O)Cc4ccc(F)c(F)c4)CC3)c2c1 | 0
23 | O=C(NCCc1cccc(Cl)c1Cl)c1ccc(N2CCN(c3ccncc3)CC2)nc1 | 10.4

Row | Structure (SMILES) | IFI [%]
24 | CC(=O)Nc1ccc(C(=O)Nc2cccc(-c3cccc(-c4nc5cc(C(F)(F)F)ccc5[nH]4)c3)c2)cn1 | 3.7
25 | CN(C)CCn1c(=N)n(CC(O)c2ccc(Cl)c(Cl)c2)c2ccccc21 (stereo unspecified) | 2.21
26 | Oc1ccc(CCNCCCCNCCc2ccc(Cl)cc2)cc1O | 6.12
27 | O=C(Nc1cccc(C(F)(F)F)c1)Nc1ccc(F)c([N+](=O)[O-])c1 | 15.8
28 | CN(C)/C(=N/C(=N)Nc1ccc(Cl)cc1)NCCCCCCN/C(=N\C(=N)Nc1ccc(Cl)cc1)N(C)C | 8.89
29 | O=C(NCCc1ccccc1)N(Cc1ccccc1-c1ccc(CNCCc2ccccc2)cc1)C1CCN(Cc2ccccc2)CC1 | 7.86
30 | Oc1ccc(CCNc2nc(NCc3ccccc3-c3cccc(Cl)c3)nc(N3CCNCC3)n2)cc1 | 15.4
31 | CCN(CC)CCNC(=O)/C(=C/C=C/c1cc2cc(Cl)c(Cl)cc2[nH]1)OC | 7.63
32 | Cc1ccc2cc(NCCCCCCCCON3C(N)=NC(N)=NC34CCCCC4)ccc2n1 | 11.6
33 | CN(C)CCNC(=O)c1ccc(-c2cnc3ccc(NCc4ccc(Cl)c(Cl)c4)nn23)cc1 | 9.02
34 | O=C(Cn1c(CCc2cccc(F)c2F)nc(=O)c2ccccc21)N(Cc1ccc(-c2ccc(C(F)(F)F)cc2)cc1)C1CCN(C2=NCCS2)CC1 | 12.5
35 | Cc1ccc(/C=C/C(=O)NC2CCC(N3CCC(c4ccccc4C)CC3)CC2)cc1C (stereo unspecified) | 15
36 | COc1ccccc1-n1ccnc1SCC(=O)Nc1cccc(C(F)(F)F)c1 | 5.93
37 | COc1cccc(NC(=O)Nc2ccc(Nc3nc(C)cc(N4CCCC4)n3)cc2)c1 | 17.3
38 | O=C(Oc1ccc(Cl)cc1C(=O)Nc1ccc([N+](=O)[O-])cc1Cl)c1ccccc1 | 22.4
39 | COc1cc2ccccc2c(CNCCCCCCNCc2c(OC)c(OC)cc3ccccc23)c1OC | 12.1
40 | Cc1cc(-c2ccc3c(c2)CCN(CCCOc2ccc4c(c2)CCN4C(=O)/C=C/c2ccccc2Cl)CC3)no1 | 10.8
41 | CCNc1cc(C)nc(Nc2ccc(NC(=O)c3c(F)cccc3Cl)cc2)n1 | 18.2
42 | CC(C)Oc1ccc2ccccc2c1CNCCCCCCNCc1c(OC(C)C)ccc2ccccc12 | 18.5
43 | COc1ccc(C(=O)Nc2ccc(Cl)cc2C(=O)Nc2ccncc2)cc1 | 1.35
44 | CCN(CC)CCCC(C)N=c1cc(C=Cc2ccc([N+](=O)[O-])cc2)[nH]c2ccc(OC)cc12 (stereo unspecified) | 1.65
45 | Nc1nccc2ccc(-c3ccc(NC(=O)Nc4cc(C(F)(F)F)ccc4F)cc3)cc12 | 20.2
46 | Cc1c(C)c2c(c(C)c1O)CC[C@](C)(C(=O)N1CCC(CCN3CCC(c4c[nH]c5ccccc45)CC3)CC1)O2 | 5.88
